Source: PubChem BioAssay
Sfp PPTase inh = Sfp phosphopantetheinyl transferase inhibition; 310,000 compounds, 3.5% hits; Biochemical Sfp PPTase activity, qHTS; Potency, µM, for the others: largest response in the series, negative = inhibition, most hits filed as inhibitors;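 further: the enzyme is Sfp with the accession as filed and its product quenches rhodamine fluorescence; 0% = enzyme reaction without inhibitor and -100% = no enzyme wells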
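With Hepes-Na pH 7.6 buffer containing 10 mM MgCl2, Sfp (15 nM) modified BHQ-2-YbbR (12.5 uM) using rhodamine-CoA (5 uM). Two reads 30 minutes apart at 525/598 nm yielded each well's rate.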
G9a inh = blocks human histone lysine methyltransferase G9a | G9a H3K9 monomethylation, AlphaScreen, 2 h | AID 504332 | Potency, µM (top dose mostly 102 µM), inactives show at the top dose activity, negative = inhibition, usual class: inhibitors | Q96KQ7 | 350,000 compounds, 8.8% hits; further: on the % scale 0 is the no-effect control and ±100 the full control effect; nearly all actives have a fitted effect of over 75% in size
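Using a bead-based AlphaScreen, monomethylated H3K9 product from 2 h room-temperature reactions (G9a 20 nM, peptide 500 nM, SAM 20 uM) was detected with 0.5 ug/mL rabbit anti-H3K9me1 antibody.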
PLK1 PBD block = inhibitors of human PLK1 polo-box domain binding; P53350; Plk1 PBD binding of FITC phosphopeptide, fluorescence polarization; Potency, µM, for inactives: max response, negative = inhibition, actives largely listed as inhibitors; 360,000 compounds, 2.8% hits; further: series mostly up to about 57 µM; on the % scale 0 is the no-effect control and ±100 the full control effect; nearly all actives have a fitted effect of over 65% in size
Target sequence (P53350 whole entry, looked up, the tested form may be a part): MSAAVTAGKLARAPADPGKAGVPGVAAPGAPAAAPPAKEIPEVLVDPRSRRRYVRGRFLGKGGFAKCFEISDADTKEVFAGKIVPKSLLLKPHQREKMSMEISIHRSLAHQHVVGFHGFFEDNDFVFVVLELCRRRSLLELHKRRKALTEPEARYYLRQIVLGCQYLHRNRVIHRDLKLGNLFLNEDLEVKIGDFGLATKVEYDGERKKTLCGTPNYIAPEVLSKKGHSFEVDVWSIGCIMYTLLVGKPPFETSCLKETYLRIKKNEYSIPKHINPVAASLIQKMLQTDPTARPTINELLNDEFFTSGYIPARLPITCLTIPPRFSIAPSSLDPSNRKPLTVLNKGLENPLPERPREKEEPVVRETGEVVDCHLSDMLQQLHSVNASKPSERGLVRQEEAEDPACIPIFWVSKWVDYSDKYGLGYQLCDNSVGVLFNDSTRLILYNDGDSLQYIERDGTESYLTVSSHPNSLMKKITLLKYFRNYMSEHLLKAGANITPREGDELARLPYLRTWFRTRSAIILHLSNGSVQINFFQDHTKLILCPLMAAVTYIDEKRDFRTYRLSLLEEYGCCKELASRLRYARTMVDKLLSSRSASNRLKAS
JMJD2A Tudor = JMJD2A Tudor domain (human) inhibition; AlphaScreen JMJD2A-Tudor / H3K4me3 peptide binding; Potency, µM (titrated, usually from 114 µM), for the others: top-dose activity change, negative = inhibition, usual class: inhibitors; AID 504339; 390,000 compounds, 4.4% hits; further: on the % scale 0 is the no-effect control and ±100 the full control effect; nearly all actives have a fitted effect of over 50% in size
HP1b chromo inh = HP1-beta chromodomain-methylated histone interaction inhibition | AlphaScreen HP1-beta / biotin-H3K9me3 peptide binding | Potency, µM (highest dose often 114 µM), inactives show at the highest dose activity change, negative = inhibition, usual class: inhibitors | 390,000 compounds, 0.56% hits | AID 540317; further: nearly all actives have a fitted effect of over 70% in size
Target sequence (P83916 whole entry, looked up): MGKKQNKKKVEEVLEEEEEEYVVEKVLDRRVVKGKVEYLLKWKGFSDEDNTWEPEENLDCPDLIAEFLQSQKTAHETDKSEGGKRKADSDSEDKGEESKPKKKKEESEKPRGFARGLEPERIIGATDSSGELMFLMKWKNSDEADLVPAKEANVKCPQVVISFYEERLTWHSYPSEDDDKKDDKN
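HP1-beta protein (50 nM final) preincubated 30 min at room temperature with biotinylated H3(1-18)K9me3 peptide (50 nM) in PBS pH 7.4, 0.01% Tween-20, then compound added for 30 min. AlphaScreen streptavidin donor/nickel chelate acceptor beads (10 ug/mL final), 30 min dark, luminescence read.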
BAZ2B block = blocks human BAZ2B; Q9UIF8; AlphaScreen BAZ2B-H3K14Ac peptide displacement; Potency, µM (highest dose often 114 µM), inactives show at the highest dose activity change, negative = inhibition, most hits filed as inhibitors; 360,000 compounds, 4.4% hits; AID 504333; further: on the % scale 0 is the no-effect control and ±100 the full control effect; nearly all actives have a fitted effect of over 60% in size
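Inhibition is scored as reduced AlphaScreen emission. The BAZ2B/b-H3(5-23)K14Ac complex (50 nM each) in PBS pH 7.4, 0.01% Tween-20 meets compound (up to 110 uM) for 30 min at RT before bead addition.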
The depositor's hits bear a star; ? = inconclusive; nt = no result shown; ! = repeats disagree; [ ] = remark or other dose. The list is not random: actives were taken first. Their share in the collection is about 12%. The call rests on the fitted dose curve; in most records, active means well fitted curve in the direction sought with a large enough effect; inconclusive means small, poorly fitted or top-dose-only effect, or another doubt; inactive means no such curve, though single readings can be large; an effect the other way counts as inactive or inconclusive. Potency means the concentration at half of the fitted maximal effect.

SMILES	Sfp PPTase inh	G9a inh	PLK1 PBD block	JMJD2A Tudor	HP1b chromo inh	BAZ2B block
CN(CC(=O)O)C(=O)[C@H](Cc1ccccc1)NC(=O)[C@@H](CCCN=C(N)N)NC(=O)[C@@H](N)Cc1ccc(O)cc1	8.0%	nt	nt	nt	nt	nt
Cc1[nH]n(-c2ccccc2)c(=O)c1C(C[N+](=O)[O-])c1ccccc1Cl (stereo not given)	2.3%	?	15µM*	-17.1%[11.4 µM]	4.9%	?
COc1nnc(-c2ccc(N3CCCCC3)c(NC(=O)c3ccc(Cl)cc3)c2)c2ccccc12	nt	?	nt	-7.2%	13.4%	-7.4%
O=c1c2ccccc2nc(CSc2ncnc3nc[nH]c23)n1-c1ccccc1	50.1µM*	?	-7.2%	31.6µM*	-32.3%	10.4%
Cc1ccccc1CN1CCN(C(=O)Cc2ccccc2)CC1	-3.2%	15.8µM*	-9.8%	11.2µM*	22.4µM*	25.1µM*
CC1=NN(c2ccccc2)C(=O)/C1=C/c1c(O)[nH]c(=S)[nH]c1=O	50.1µM*	?	-8.9%	79.4µM*	-2.0%	?
CC1=CC(=O)NP(=O)(Oc2ccc3ccccc3c2)N1 (stereo not given)	7.94µM*	3.55µM*	6.7µM*	44.7µM*	14.1µM*	nt
CCc1ccc(N2NC(=O)/C(=C/C=C/c3ccco3)C2=O)cc1	3.7%	8.91µM*	-14.1%	?	-30.9%	?
O=[N+]([O-])c1cccnc1N1CCCNCC1	10.2%	44.7µM*	-0.8%	-16.8%	9.8%	-3.4%
Oc1cc[c]([Hg][Cl])cc1	0.0562µM*	?	nt	nt	nt	nt
C=CCc1c(C)[nH]c(=S)c(C#N)c1C	10µM*	1.12µM*	23.8µM*	5.01µM*	41.3%	-35.9%
CCN(CC)CCOc1ccccc1C(=O)CCc1ccccc1	21.5%	?	nt	nt	nt	nt
CP(=O)(O)C1=CCNCC1	-0.6%	19.1%[59 µM]	nt	nt	nt	nt
CC(N=Cc1c(O)n(C2CC2)c(=S)[nH]c1=O)c1ccccc1 (stereo not given)	12.6%	-42.3%	3.0%	0.7%	36.6%	-7.8%
N[C@H](CCP(=O)(O)O)C(=O)O	-25.3%	nt	nt	nt	nt	nt
Oc1ccccc1/C=N/[n+]1ccccc1	-5.9%	56.2µM*	1.5%	-3.0%	-11.9%	-6.8%
CCOC(=O)c1sc(/N=C/c2c(O)n(-c3cccc(C)c3)c(=O)[nH]c2=O)c(C#N)c1C	?	-20.1%[59 µM]	18.9µM*	50.1µM*	?	0.8%
Cc1c(N=Nc2c(O)n(C)c(=O)n(C)c2=O)c(=O)n(-c2ccccc2)n1C	-27.8%	?	2.0%	-30.5%	25.8%	35.5µM*
Fc1cccc(F)c1CN1CCN(c2ccc(Cl)cc2)CC1	2.7%	13.4%	-0.9%	-17.8%	-1.4%	-6.8%
CCCCCn1c(=O)c(C(=O)Nc2ccccc2N)c(O)c2ccccc21	-3.7%	29.7%	-12.9%	1.0%	46.7%	1.5%
O=C(C[N+]12CCC(CC1)C(OC(=O)c1ccccc1)C2)c1ccc([N+](=O)[O-])cc1 (stereo not given)	-1.0%	nt	-7.2%	-10.1%	32.4%	-4.3%
O=C(CN1C(=O)S/C(=C\C=C\c2ccccc2)C1=O)Nc1ccccc1C(=O)O	-3.8%	?	18.9µM*	-17.8%	-2.8%[57 µM]	-33.2%
COCCCn1c(N)c(C(=O)NCc2ccco2)c2nc3ccccc3nc21	22.4µM*	nt	-7.4%	44.8%	100.6%	-34.3%
O=C1C(Cl)=C(Cl)C(=O)C(Cl)=C1Cl	-84.8%	?	nt	nt	nt	nt
O=S(=O)(c1ccc(O)cc1)c1ccc(O)cc1	11.2%	-3.1%	-1.9%	-11.9%	33.8%	0.4%
SMILES	Sfp PPTase inh	G9a inh	PLK1 PBD block	JMJD2A Tudor	HP1b chromo inh	BAZ2B block
CCNC(=O)[C@H]1O[C@@H](n2cnc3c(N)ncnc32)[C@H](O)[C@H]1O	nt	51.4%[12.7 µM]	nt	nt	nt	nt
CCC(C)N=Cc1c(O)n(-c2ccccc2)c(=O)[nH]c1=O (stereo not given)	-28.8%	10µM*	26.7µM*	-23.2%	-24.1%	5.8%
CC(C)(O)[C@H]1O[C@H]2CC[C@@]3(C)[C@@](O)(CC[C@H]4Cc5c([nH]c6ccccc56)[C@@]43C)C2=CC1=O	10.9%	31.6µM*	-22.3%	?	-13.7%	?
O=C(Nc1ccc(Br)cc1)c1cc(Br)cc(Br)c1O	-2.0%	2.8%[59 µM]	nt	nt	nt	nt
CC(=O)N1CC[N+](C)(C)CC1	0.1%	-3.2%[59 µM]	nt	nt	nt	nt
CCOc1ccc(NC(=O)CSc2oc(-c3ccccc3)nc2S(=O)(=O)c2ccc(Cl)cc2)cc1	nt	-31.7%[59 µM]	nt	-7.5%	47.2%	-3.0%
NCCCC[C@H](N[C@@H](CCc1ccccc1)C(=O)O)C(=O)N1CCC[C@H]1C(=O)O	17.4%	10µM*!	-8.3%	-16.5%	66.3%	-3.6%
O=c1[nH]c(=S)[nH]c(O)c1N=Nc1ccc2c(c1)OCCO2	?	?	11.7%	-9.2%	23.8%	-27.4%
O=c1[nH]c(O)c(C=Nc2ccccc2Oc2ccccc2)c(=O)[nH]1	-6.3%	1.7%	3.9%	?	17.8%	-29.4%
CCn1cc(C(=O)N[C@@H](C)C(=O)OC)c(=O)c2cc3c(cc21)OCO3	2.1%	43.4%	-2.7%	-1.7%	47.5%	3.0%
CC(C)c1cc2c(c(O)c1O)[C@]1(C(=O)O)CCCC(C)(C)C1CC2 (stereo not given in full)	-107.5%	-38.2%[2.33 µM]	nt	nt	nt	nt
Cc1cc(=O)n(-c2ccccc2)n1C	11.8%	16.7%[21.5 µM]	-15.8%	-14.5%	23.8%	nt
Oc1cccc2nc3ccccc3nc12	-14.8%	28.2µM*	-3.7%	?	-29.0%	?
CCCCn1c(=O)c(C(=O)Nc2ccccc2N)c(O)c2ccccc21	-5.6%	nt	-5.4%	1.7%	46.4%	50.1µM*
O=c1[nH]c(O)c(N=Nc2ccc(S(=O)(=O)N3CCOCC3)cc2)c(=O)[nH]1	9.9%	12.6µM*	-23.0%	-25.9%	36.6%	-26.7%
O=C(CCN1CC2CCC(CC2)C1)c1cccs1	nt	nt	23.8µM*	-34.0%	-29.3%	nt
O=C1NC(=O)N(Cc2ccccc2Cl)C(=O)/C1=C/N1CCOCC1	10µM*	?	?	-13.5%	38.9%	-2.2%
Cc1cc(/C=C2\C(=O)NC(=O)N(c3ccccc3F)C2=O)c(C)n1-c1cc(C(=O)O)cc(C(=O)O)c1	-18.2%	10µM*	?	11.2µM*	12.6µM*	28.2µM*
C#CCOCCOCCOCCNc1nc(N2CCN(C(=O)CCCCCCCCCCNC(=O)[C@H]([C@@H](C)CC)n3cc(CCCCN=C(N)N)nn3)CC2)nc(N2CCN(C(=O)CCCCCCCCCCNC(=O)[C@H](CO)n3cc(CCCCCN)nn3)CC2)n1	nt	-8.4%[2.33 µM]	-10.5%	56.2µM*	?	50.1µM*
Cc1nnc(NC(=O)c2cccn(Cc3cccc([N+](=O)[O-])c3)c2=O)s1	nt	-6.0%[59 µM]	nt	-17.5%	-11.0%	1.2%
